Targets with a hit are over-represented here; the source holds about 7,900 in all. About 0.6% of all pairs of compound and target were hits. A number with no mark means an inactive call.
What was measured:
Experiment in all cases: log2 fold change, soluble protein after heating vs DMSO (PISA); higher = thermal stabilisation; K562 cells, 10 uM, 30 min; active = over 0.2 and 3.5 SD of the protein, either way, in both replicates (recomputed)
[1] = compound: CC[C@@H]1C(=O)N(C)c2cnc(Nc3ccc(C(=O)NC4CCN(C)CC4)cc3OC)nc2N1C1CCCC1
In short: (§1)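 For each measurement, 10 μM compound was applied for 30 min to K562 cells at 2×10^6 cells/mL. Aliquots were heated for 3 min across 48°C-58°C, pooled, and extracted in PBS with 0.5% NP-40 at 4°C; the supernatant after 21,000xg for 90 min was soluble protein. This was quantified by TMTpro 16plex LC-MS/MS with channel sums equalised, and thermal stability was reported relative to control samples from duplicates, on a log2 fold-change scale.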

volasertib = compound: CC[C@@H]1C(=O)N(C)c2cnc(Nc3ccc(C(=O)N[C@H]4CC[C@H](N5CCN(CC6CC6)CC5)CC4)cc3OC)nc2N1C(C)C [volasertib]
In short: as §1

[2] = compound: CC[C@H](C)N1C=C(C2=C(C=C(C=C21)C3=CN=C(C=C3)N4CCNCC4)C(=O)NCC5=C(C=C(NC5=O)C)C)C
In short: as §1

epoxomicin = compound: CC[C@H](C)[C@@H](C(=O)N[C@@H]([C@@H](C)O)C(=O)N[C@@H](CC(C)C)C(=O)[C@]1(CO1)C)NC(=O)[C@H]([C@@H](C)CC)N(C)C(=O)C [epoxomicin]
In short: as §1

[3] = compound: CCn1c(C(=O)N(C2CC2)C2CC2)cc2c3c(ncn3C)c(Nc3cc(C)n(C)n3)nc21
In short: as §1

[4] = compound: CCn1cc(-c2ccnc3[nH]c(-c4cccc(CN(C)C)c4)cc23)c(-c2ccc(NC(=O)N(C)C)cc2)n1
In short: as §1

[5] = compound: CN(C)CC(=O)Nc1ccc2[nH]c(=O)c3ccccc3c2c1
In short: as §1

rosiglitazone = compound: CN(CCOC1=CC=C(C=C1)C[C@H]2C(=O)NC(=O)S2)C3=CC=CC=N3 (racemic) [rosiglitazone]
In short: as §1

[6] = compound: CN1C2=C(C3=C1C(=O)N(N=C3)CC4=CC(=CC=C4)N)SC(=C2)S(=O)C
In short: as §1

[7] = compound: CN1CCC(CNc2ccc3ncc(-c4cccc(OC(F)(F)F)c4)n3n2)CC1
In short: as §1

saracatinib = compound: CN1CCN(CCOc2cc(OC3CCOCC3)c3c(Nc4c(Cl)ccc5c4OCO5)ncnc3c2)CC1 [saracatinib]
In short: as §1

sotrastaurin = compound: CN1CCN(c2nc(C3=C(c4c[nH]c5ccccc45)C(=O)NC3=O)c3ccccc3n2)CC1 [sotrastaurin]
In short: as §1

alvocidib = compound: CN1CC[C@H](c2c(O)cc(O)c3c(=O)cc(-c4ccccc4Cl)oc23)[C@H](O)C1 [alvocidib]
In short: as §1

Tubastatin A = compound: CN1CCc2c(c3ccccc3n2Cc2ccc(C(=O)NO)cc2)C1 [Tubastatin A]
In short: as §1

[8] = compound: CNC(=O)C1=CC=CC=C1NC2=NC(=NC=C2Cl)NC3=C(C=C(C=C3)N4CCOCC4)OC
In short: as §1

defactinib = compound: CNC(=O)c1ccc(Nc2ncc(C(F)(F)F)c(NCc3nccnc3N(C)S(C)(=O)=O)n2)cc1 [defactinib]
In short: as §1

rucaparib = compound: CNCc1ccc(-c2[nH]c3cc(F)cc4c3c2CCNC4=O)cc1 [rucaparib]
In short: as §1

[9] = compound: CNc1nc(-c2ccc3c(N)n[nH]c3c2)cc(N2C[C@@H](C(=O)NC3CCCCC3)CC[C@H]2C)n1
In short: as §1

encorafenib = compound: COC(=O)N[C@@H](C)CNc1nccc(-c2cn(C(C)C)nc2-c2cc(Cl)cc(NS(C)(=O)=O)c2F)n1 [encorafenib]
In short: as §1

[10] = compound: COC(=O)[C@H](CCSC)NC(=O)C1=C(C=C(C=C1)NC[C@H](CS)N)C2=CC=CC=C2
In short: as §1

UniProt P15056, sequence (P15056 whole entry, looked up): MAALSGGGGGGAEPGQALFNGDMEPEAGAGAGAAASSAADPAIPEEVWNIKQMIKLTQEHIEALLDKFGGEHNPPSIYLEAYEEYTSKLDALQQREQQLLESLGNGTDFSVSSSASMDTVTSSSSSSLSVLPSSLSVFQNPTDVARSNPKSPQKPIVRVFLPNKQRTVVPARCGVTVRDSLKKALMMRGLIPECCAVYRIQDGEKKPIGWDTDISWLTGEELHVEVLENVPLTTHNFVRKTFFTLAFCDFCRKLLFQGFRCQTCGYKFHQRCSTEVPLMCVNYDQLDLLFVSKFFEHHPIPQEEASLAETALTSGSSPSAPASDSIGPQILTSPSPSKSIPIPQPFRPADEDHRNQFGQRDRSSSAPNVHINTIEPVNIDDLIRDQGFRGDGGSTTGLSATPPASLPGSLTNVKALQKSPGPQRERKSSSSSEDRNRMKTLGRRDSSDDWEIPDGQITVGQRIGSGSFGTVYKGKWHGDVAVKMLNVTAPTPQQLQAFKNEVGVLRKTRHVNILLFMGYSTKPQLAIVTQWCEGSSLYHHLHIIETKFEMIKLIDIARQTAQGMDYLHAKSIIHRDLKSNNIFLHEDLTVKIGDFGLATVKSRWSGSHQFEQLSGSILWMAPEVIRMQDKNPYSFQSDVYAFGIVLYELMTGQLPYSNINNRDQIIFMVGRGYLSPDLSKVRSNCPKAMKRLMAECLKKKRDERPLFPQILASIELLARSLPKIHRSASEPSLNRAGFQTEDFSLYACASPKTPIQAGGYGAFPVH
UniProt Q00973, sequence (Q00973 whole entry, looked up): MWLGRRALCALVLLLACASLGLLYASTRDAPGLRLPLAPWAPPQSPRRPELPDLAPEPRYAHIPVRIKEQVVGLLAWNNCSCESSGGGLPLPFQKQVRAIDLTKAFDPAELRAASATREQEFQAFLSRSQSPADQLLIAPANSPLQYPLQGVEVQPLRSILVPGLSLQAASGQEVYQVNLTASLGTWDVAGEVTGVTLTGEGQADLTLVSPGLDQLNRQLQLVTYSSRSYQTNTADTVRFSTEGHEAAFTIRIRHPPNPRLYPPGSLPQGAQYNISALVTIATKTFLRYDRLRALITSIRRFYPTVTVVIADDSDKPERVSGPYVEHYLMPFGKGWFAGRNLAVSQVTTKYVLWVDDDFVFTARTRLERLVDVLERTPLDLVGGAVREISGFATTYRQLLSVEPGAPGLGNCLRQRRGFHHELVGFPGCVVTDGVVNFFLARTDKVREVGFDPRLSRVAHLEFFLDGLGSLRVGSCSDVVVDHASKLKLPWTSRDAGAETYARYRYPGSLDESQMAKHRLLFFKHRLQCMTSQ
UniProt P08758, sequence (P08758 whole entry, looked up): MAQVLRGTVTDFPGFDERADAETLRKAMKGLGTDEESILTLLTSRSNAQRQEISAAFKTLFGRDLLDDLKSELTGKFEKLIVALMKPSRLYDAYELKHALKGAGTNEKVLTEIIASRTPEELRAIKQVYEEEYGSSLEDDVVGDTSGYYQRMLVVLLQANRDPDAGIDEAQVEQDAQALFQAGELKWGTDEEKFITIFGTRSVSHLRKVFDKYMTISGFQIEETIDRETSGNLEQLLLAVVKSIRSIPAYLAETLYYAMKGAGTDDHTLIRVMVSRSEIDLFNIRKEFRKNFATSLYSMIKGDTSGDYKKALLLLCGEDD
UniProt P33121, sequence (P33121 whole entry, looked up): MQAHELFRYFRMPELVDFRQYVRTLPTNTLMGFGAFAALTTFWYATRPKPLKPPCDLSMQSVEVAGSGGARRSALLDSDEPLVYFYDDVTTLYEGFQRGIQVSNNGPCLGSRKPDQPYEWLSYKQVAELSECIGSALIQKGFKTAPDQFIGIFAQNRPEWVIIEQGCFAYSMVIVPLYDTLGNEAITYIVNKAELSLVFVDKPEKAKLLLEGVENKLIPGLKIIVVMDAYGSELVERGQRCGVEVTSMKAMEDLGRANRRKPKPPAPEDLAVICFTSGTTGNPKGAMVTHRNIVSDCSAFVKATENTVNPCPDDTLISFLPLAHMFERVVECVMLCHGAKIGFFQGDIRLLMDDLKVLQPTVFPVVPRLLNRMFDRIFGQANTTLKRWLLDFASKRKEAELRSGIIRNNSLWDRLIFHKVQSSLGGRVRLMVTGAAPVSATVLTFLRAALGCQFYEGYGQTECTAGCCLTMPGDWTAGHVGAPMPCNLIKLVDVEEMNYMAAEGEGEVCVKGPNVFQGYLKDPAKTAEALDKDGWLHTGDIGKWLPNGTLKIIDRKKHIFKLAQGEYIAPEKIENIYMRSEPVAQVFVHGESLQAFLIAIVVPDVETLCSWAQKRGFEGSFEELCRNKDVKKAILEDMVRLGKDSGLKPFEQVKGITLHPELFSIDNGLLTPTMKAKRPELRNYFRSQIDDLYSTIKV
UniProt Q9NX46, sequence (Q9NX46 whole entry, looked up): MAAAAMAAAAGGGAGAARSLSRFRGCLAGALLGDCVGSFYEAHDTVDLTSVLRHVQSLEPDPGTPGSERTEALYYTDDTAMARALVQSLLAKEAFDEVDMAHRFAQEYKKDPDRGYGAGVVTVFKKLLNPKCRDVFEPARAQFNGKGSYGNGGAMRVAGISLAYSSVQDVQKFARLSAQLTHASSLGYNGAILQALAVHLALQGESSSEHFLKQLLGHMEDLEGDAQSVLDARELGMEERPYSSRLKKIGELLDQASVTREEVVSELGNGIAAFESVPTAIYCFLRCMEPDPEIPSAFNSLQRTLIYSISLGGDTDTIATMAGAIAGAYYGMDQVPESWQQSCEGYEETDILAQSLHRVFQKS
UniProt Q9Y312, sequence (Q9Y312 whole entry, looked up): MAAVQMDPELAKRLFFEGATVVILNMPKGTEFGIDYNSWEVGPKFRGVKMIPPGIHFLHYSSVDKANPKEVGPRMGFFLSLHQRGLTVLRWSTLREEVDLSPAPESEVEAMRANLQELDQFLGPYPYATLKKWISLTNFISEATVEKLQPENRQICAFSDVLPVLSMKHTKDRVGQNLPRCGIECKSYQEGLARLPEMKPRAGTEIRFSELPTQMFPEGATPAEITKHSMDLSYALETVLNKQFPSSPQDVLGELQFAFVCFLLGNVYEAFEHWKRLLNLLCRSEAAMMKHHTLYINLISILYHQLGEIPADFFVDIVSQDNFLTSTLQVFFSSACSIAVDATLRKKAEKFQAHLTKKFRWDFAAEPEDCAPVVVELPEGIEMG
UniProt P56385, sequence (P56385 whole entry, looked up): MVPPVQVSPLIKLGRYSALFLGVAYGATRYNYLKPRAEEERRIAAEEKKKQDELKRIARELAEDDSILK
UniProt Q14137, sequence (Q14137 whole entry, looked up): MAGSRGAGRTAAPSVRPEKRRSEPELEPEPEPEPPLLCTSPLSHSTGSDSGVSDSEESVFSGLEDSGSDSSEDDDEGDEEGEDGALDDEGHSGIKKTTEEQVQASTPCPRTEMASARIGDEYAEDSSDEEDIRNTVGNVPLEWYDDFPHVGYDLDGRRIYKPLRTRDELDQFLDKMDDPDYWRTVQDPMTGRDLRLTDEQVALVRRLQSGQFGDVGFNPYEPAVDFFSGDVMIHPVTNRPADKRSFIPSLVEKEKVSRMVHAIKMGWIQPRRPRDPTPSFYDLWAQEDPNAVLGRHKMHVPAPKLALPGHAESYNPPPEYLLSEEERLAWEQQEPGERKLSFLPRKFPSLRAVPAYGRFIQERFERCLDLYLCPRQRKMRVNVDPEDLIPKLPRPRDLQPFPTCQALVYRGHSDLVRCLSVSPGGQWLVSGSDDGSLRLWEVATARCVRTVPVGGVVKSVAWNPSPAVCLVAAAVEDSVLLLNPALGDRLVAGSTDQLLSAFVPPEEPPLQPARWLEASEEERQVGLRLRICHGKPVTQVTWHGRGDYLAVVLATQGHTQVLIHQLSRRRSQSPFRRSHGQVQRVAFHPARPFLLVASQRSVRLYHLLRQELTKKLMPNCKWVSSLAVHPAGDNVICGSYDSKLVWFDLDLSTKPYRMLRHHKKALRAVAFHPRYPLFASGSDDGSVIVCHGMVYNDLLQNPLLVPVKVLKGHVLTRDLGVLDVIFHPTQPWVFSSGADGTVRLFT
UniProt Q13685, sequence (Q13685 whole entry, looked up): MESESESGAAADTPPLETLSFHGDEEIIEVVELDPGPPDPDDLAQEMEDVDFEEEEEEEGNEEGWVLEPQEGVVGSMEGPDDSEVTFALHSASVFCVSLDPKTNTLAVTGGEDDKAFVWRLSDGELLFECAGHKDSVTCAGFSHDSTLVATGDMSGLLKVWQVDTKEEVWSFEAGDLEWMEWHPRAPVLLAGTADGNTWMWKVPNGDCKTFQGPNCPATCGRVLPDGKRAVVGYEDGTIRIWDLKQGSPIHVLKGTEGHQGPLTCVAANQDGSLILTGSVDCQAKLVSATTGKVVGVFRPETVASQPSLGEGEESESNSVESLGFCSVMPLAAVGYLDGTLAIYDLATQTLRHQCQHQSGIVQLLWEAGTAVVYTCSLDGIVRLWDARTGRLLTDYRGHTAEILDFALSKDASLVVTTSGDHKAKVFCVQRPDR
UniProt P49748, sequence (P49748 whole entry, looked up): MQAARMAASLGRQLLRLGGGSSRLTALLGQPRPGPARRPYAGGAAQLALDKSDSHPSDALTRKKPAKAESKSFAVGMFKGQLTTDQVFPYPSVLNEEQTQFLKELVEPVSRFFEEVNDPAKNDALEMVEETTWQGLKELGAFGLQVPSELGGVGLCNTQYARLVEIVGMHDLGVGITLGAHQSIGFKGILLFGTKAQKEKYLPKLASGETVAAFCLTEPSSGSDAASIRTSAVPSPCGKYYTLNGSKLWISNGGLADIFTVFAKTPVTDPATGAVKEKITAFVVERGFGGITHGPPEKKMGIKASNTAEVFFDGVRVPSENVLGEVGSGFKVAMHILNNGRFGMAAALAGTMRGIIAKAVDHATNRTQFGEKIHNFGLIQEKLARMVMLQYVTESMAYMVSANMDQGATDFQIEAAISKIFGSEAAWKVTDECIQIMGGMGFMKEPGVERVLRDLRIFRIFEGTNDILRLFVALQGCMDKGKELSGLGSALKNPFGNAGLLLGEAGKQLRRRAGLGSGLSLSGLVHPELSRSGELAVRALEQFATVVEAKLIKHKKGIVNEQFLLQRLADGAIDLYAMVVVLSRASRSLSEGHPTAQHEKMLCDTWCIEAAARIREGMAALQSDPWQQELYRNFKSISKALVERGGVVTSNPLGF

Target	log2 fold change [1]	log2 fold change (volasertib)	log2 fold change [2]	log2 fold change (epoxomicin)	log2 fold change [3]	log2 fold change [4]	log2 fold change [5]	log2 fold change (rosiglitazone)	log2 fold change [6]	log2 fold change [7]	log2 fold change (saracatinib)	log2 fold change (sotrastaurin)	log2 fold change (alvocidib)	log2 fold change (Tubastatin A)	log2 fold change [8]	log2 fold change (defactinib)	log2 fold change (rucaparib)	log2 fold change [9]	log2 fold change (encorafenib)	log2 fold change [10]
ARFGAP1 (UniProt Q8N6T3)	-0.182	-0.545 (active)	0.056	0.026	-0.042	0.008	0.036	-0.003	-0.016	0.068	-0.021	-0.086	-0.029	0.034	0.068	-0.158	-0.048	-0.087	0.068	-0.044
ADPRHL2 (UniProt Q9NX46)	-0.027	0.071	-0.028	0.145	-0.05	-0.093	0.116	0.002	-0.042	0.133	0.039	-0.001	-0.003	0.031	0.049	0.015	-0.085	-0.026	-0.009	-0.116
BCCIP isoform 2 (UniProt Q9P287)	-0.037	-0.038	0.044	0.019	0.023	0.022	0.026	0.021	-0.042	-0.028	-0.004	-0.044	0.031	-0.036	0.013	-0.019	0.087	-0.005	0.037	-0.024
ACSL1 (UniProt P33121)	-0.09	-0.183	0.012	0.018	0.05	-0.031	0	0.003	-0.064	-0.393 (active)	0	0.029	-0.083	-0.075	-0.003	-0.025	-0.021	-0.025	0.031	0.042
BOP1 (UniProt Q14137)	-0.072	-0.328	0.019	0.002	-0.023	-0.075	0.009	-0.053	0.228	0.141	0.011	-0.043	-0.082	-0.013	0.015	-0.157	0.066	-0.016	0.155	0.046
AAMP (UniProt Q13685)	0.072	0.051	-0.016	-0.017	0.023	-0.016	0.011	0.001	-0.004	0.054	-0.002	0.006	-0.017	-0.049	0.022	-0.102	0.054	-0.014	-0.016	-0.009
ACADVL isoform 3 (UniProt P49748)	0.119	0.099	-0.007	0.025	0.008	-0.014	0.004	-0.004	-0.054	-0.045	0.027	0.056	-0.031	-0.028	-0.022	-0.011	-0.007	0.008	-0.021	-0.001
ARL3 (UniProt P36405)	0.036	0.046	0.001	-0.01	-0.001	-0.005	-0.014	0.008	-0.098	-0.018	0.021	-0.008	-0.01	-0.012	-0.025	-0.025	-0.033	-0.035	-0.022	0.022
AAR2 (UniProt Q9Y312)	-0.032	-0.016	-0.03	0.037	-0.038	0.106	-0.001	0	-0.087	-0.096	0.06	-0.017	-0.026	-0.027	-0.049	0.063	0.17	-0.069	-0.029	-0.015
ANXA5 (UniProt P08758)	-0.084	-0.214 (active)	0.04	0.068	0.002	-0.041	0.012	0.007	-0.04	-0.042	-0.023	-0.038	-0.083	-0.006	0.039	-0.082	-0.001	0.012	0.083	-0.062
ATAD3A isoform 2 (UniProt Q9NVI7)	-0.145	-0.202	0.038	0.05	-0.055	0.033	0.018	0.007	0.177	-0.319 (active)	0.001	-0.053	0.102	0.04	-0.139	0.05	0.252	-0.017	0.154	-0.046
BRAF (UniProt P15056)	0	-0.097	0.043	0.04	0.008	0.029	0.036	0.034	-0.039	-0.07	0.029	-0.069	-0.059	0.007	-0.02	-0.058	0.013	-0.059	0.014	-0.037
ANKZF1 (UniProt Q9H8Y5)	-0.063	-0.055	0.036	-0.001	-0.036	0.004	-0.076	-0.002	0.214	0.066	-0.146	-0.093	0.034	0.088	0.04	0.123	0.167	0.156	0.119	-0.274
BCCIP (UniProt Q9P287)	-0.009	-0.047	-0.005	0.092	-0.04	0.033	0.019	0.042	0.047	-0.043	-0.132	0	0.065	-0.045	-0.013	0.072	0.165	0.02	0.076	-0.049
ATP5ME (UniProt P56385)	0.004	0.038	-0.048	0.075	-0.002	0.002	-0.054	-0.013	0.018	0.069	0.026	0.009	0.04	-0.009	-0.006	0.029	-0.022	-0.069	-0.07	0.023
B4GALNT1 (UniProt Q00973)	-0.243	-0.097	-0.115	-0.059	0.078	0.01	0.143	0.025	-0.103	0.173	-0.143	-0.07	0.177	-0.057	-0.021	-0.182	0.017	0.025	0.144	-0.425

— the supplement of paper PMC10849652
